Compound activity from PubChem.
VHR inh color: VHR1 phosphatase inhibitors, primary screen, biochemical, colorimetric, HTS. Dual specificity protein phosphatase 3 (Homo sapiens), P51452. recombinant VHR phosphatase, colorimetric substrate read-out. inhibition, % at 20 µM. hit rate 0.7% among 50,000. AID 1992, 2009; in the data active = inhibition above about 60%
Target sequence (P51452 whole entry, looked up): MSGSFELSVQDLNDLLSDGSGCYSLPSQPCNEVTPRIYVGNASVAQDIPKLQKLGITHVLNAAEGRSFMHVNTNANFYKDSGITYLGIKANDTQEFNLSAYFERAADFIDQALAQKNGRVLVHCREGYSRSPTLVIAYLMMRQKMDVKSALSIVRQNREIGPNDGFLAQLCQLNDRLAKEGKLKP
Numbers stand for hits; - = inactive. This is one part of a sample in which hits are shown more often than they occur.

SMILES | VHR inh color
O=C1NN(c2ccc(Cl)cc2)C(=O)/C1=C\c1cc(Cl)cc(Br)c1O | -
O=C(Nc1ccccc1)C1C2C3CCC(C3)C12 (centres undefined) | -
CCCOC(=O)C1=C(C)NC2=C(C(=O)CC(c3ccc(OC)cc3)C2)C1c1ccc([N+](=O)[O-])cc1 (centres undefined) | -
COC(=O)c1ccc(NC(=S)NC(=O)/C=C/c2ccc(C)cc2)cc1 | -
COc1ccccc1NC(=O)c1c(N)sc2c1CCC2 | -
O=C(c1ccc(F)cc1)N1CCN(Cc2ccc3c(c2)OCO3)CC1 | -
COc1cccc(/C=C2/C(=O)NC(=O)N(c3cccc(C)c3)C2=O)c1O | 107
O=C(Nc1ccccc1)N1CCN(Cc2ccc3c(c2)OCO3)CC1 | 101
Cc1cc(/C=N/n2cnnc2)c(C)n1C | -
C=CCN1C(=O)/C(=C\c2ccc(OCc3ccc(F)cc3)c(OCC)c2)C(=O)NC1=S | 75
CC(C)N(C(=O)c1ccc(C(=O)Nc2ccc(Nc3ccccc3)cc2)cc1)C(C)C | -
Cc1cc(Br)ccc1N1C(=O)/C(=C/c2cccs2)C(=O)NC1=S | 102
Cc1cc(O)ccc1N=Cc1ccc(N2CCOCC2)cc1 | -
O=C(N/N=C\c1ccc(O)cc1O)C(=O)N/N=C/c1ccc(O)cc1O | -
CCOCCOC(=O)c1ccc(NC(=O)c2ccc([N+](=O)[O-])cc2Cl)cc1 | -
CC(C)CC(=O)N1CCN(C2CCC(C)CC2)CC1 (centres undefined) | -
CCNC(=O)c1cc2c(C)nn(-c3ccccc3)c2s1 | -
Cc1cccc(C(=O)Nc2sc3c(c2C(=O)N2CCCCC2)CCCCC3)c1 | -
CCOc1ccc(N2C(=O)/C(=C/c3ccc(C)o3)C(=O)NC2=S)cc1 | -
CCOC(=O)C1=NNC(C(=O)c2ccccc2)C1c1ccc(OC)cc1 (centres undefined) | -
COc1cccc(/C=C2/SC(N)=NC2=O)c1 | -
CC1=NN(C(=O)c2cccc(Br)c2)C(O)(C(F)(F)F)C1 (centres undefined) | -
COc1ccc(C2CC(=O)C3=C(C2)Nc2ccccc2NC3c2ccc3ccccc3c2)cc1 (centres undefined) | -
O=[N+]([O-])c1cccc(S(=O)(=O)Nc2ccccc2-c2ccccc2)c1 | -
COC(=O)c1ccc(COc2cc3oc(=O)c4c(c3cc2Cl)CCC4)cc1 | -
SMILES | VHR inh color
O=C(/C=C/c1ccc(-c2ccccc2[N+](=O)[O-])o1)NCc1ccccc1 | -
CCc1ccc(CN2CCN(Cc3cccc(OC)c3OC)CC2)cc1 | -
Cc1oc2c(cc(O)c3ccccc32)c1C(=O)c1ccccc1 | -
Cc1n[nH]c(C)c1Sc1ccccc1N=Cc1cccc(Cl)c1 | -
COc1ccc(CN2CCN(C3CCCCC3)CC2)cc1 | -
O=C1C(Cl)=CC(=NS(=O)(=O)c2ccc(Cl)cc2)c2ccccc21 | -
CCc1ccc(C2Nc3ccccc3NC3=C2C(=O)CC(c2ccc(OC)c(OC)c2)C3)cc1 (centres undefined) | 115.4
CCCOC(=O)c1ccc(NC(=O)/C=C\C(=O)O)cc1 | -
CS(=O)(=O)N1CCN(S(C)(=O)=O)C(OCc2ccccc2)C1OCc1ccccc1 (centres undefined) | -
Cc1nc2cc(-c3cccc(F)c3)nn2c(C)c1Cl | -
O=C(O)C(Cc1ccccc1)N1C(=O)/C(=C/c2cccc3ccccc23)SC1=S (centres undefined) | -
c1ccc(CN2CCN(Cc3ccncc3)CC2)nc1 | -
CCn1c(CCCO)nc2ccccc21 | -
C=CCN1C(=O)/C(=C\c2ccc(OCC(=O)O)c(OC)c2)C(=O)NC1=S | -
CC1=C(C(=O)OCCCc2ccccc2)C(c2c(F)cccc2Cl)CC(=O)N1 (centres undefined) | -
S=C(Nc1ccc2c(c1)oc1ccccc12)Nc1cccc2ccccc12 | 105.7
Brc1ccc(OCCCCN2CCOCC2)cc1 | -
CCC(CC)C(=O)N1CCN(c2cccc(Cl)c2)CC1 | -
COc1ccc2c(c1)N(C(=O)CN1C(=O)c3ccccc3C1=O)C(C)(C)c1ssc(=S)c1-2 | -
Cc1cc(C)nc(/N=C(/N)Nc2cccc(OCc3ccccc3)c2)n1 | -
O=Cc1ccc(Oc2ncnc3ccccc23)cc1 | 97.2
O=C(Nc1ccc(Br)cc1)C1C2C3CCC(C3)C12 (centres undefined) | -
CC1CCc2c(sc(NC(=O)c3cccc(C(=O)O)c3)c2C(N)=O)C1 (centres undefined) | 78.1
O=C(Nc1ccccc1)Nc1nccs1 | -
Fc1ccc(OCCOc2ncnc3ccccc23)cc1 | -
SMILES | VHR inh color
S=C(NCC1OCCc2ccccc21)Nc1ccccc1 (centres undefined) | -
N#C/C(=C/c1ccsc1)C(=O)Nc1cccc(Br)c1 | -
Cc1ccc(N2CCN(C(=S)c3ccc(-c4cccc([N+](=O)[O-])c4)o3)CC2)cc1 | 90.9
CCOC(=O)C1=C(C)N(c2ccc(OCC)cc2)C(=O)/C1=C\c1ccco1 | -
O=[N+]([O-])c1ccc(-c2ccc(C(=S)N3CCCCC3)o2)cc1 | -
Cc1cccc(C)c1-n1c(C)cc(/C=N/NC(=O)c2ccncc2)c1C | -
O=[N+]([O-])c1ccc2c(c1)C1C=CCC1C(c1ccc(Cl)cc1)N2 (centres undefined) | -
COc1ccc2c(c1)OCC/C2=N\OC(=O)c1cc(F)c(F)cc1Cl | -
O=C(Nc1ccc(Cl)c(Cl)c1)C1C2/C=C\CCCCC21 (centres undefined) | -
O=C1S/C(=C/c2ccc(Cl)cc2Cl)C(=O)N1CN1CCCCC1 | -
COC(=O)c1ccc(C2Nc3cc(C)c(C)cc3NC3=C2C(=O)CC(C)(C)C3)cc1 (centres undefined) | -
CN(c1ccccc1C(=O)O)C1SC(=O)N(c2ccccc2)C1=O (centres undefined) | -
C=CCOc1ccc(/C=C2/C(=O)NC(=S)N(CC=C)C2=O)cc1OCC | -
CC1(C)OC(=O)C(=Cc2ccc(I)o2)C(=O)O1 | 87
Cc1cc(C)c2c(c1)=C(c1sc(N)nc1O)C(=O)N=2 | -
COC(=O)c1ccc(C2CC(=O)NC(C)=C2C(=O)OCc2ccccc2)cc1 (centres undefined) | -
CN1C(=O)NC(=O)/C(=C/c2ccc(I)o2)C1=O | -
CC1CN(Cc2ccccn2)CCC1=O (centres undefined) | 111
CN(C)c1ccc(CNC(=O)C(O)(c2ccc(F)cc2)c2ccc(F)cc2)cc1 | -
COc1ccc(-c2cc(C(=O)NCCc3ccc(OC)c(OC)c3)c3ccccc3n2)c(OC)c1 | -
COc1ccc(COC(=O)C2=C(C)NC(=O)CC2c2c(F)cccc2Cl)cc1 (centres undefined) | -
CCOC(=O)C1=NNC(C(=O)c2ccccc2)C1c1ccccc1 (centres undefined) | -
O=[N+]([O-])c1ccc(C2CNC(c3ccccc3O)O2)cc1 (centres undefined) | -
COc1ccc(/C=C/C(=O)Nc2ccc(Br)cc2C(=O)c2cc(OC)c(OC)c(OC)c2)cc1OC | -
Cc1cc2c(nc3s/c(=C/c4ccccc4)c(=O)n32)c(Br)c1C | 99
SMILES | VHR inh color
COc1ccc(C(=O)Oc2ccc(C(=S)N3CCC(C)CC3)cc2OC)cc1 | -
O=C(Nc1ccccc1)c1ccccc1N=Cc1cc(Cl)cc(Cl)c1O | -
Cc1ccc(C2=C/C(=C\c3cc([N+](=O)[O-])ccc3Cl)C(=O)O2)cc1 | -
CCOc1cc(C2Nc3cc(C)c(C)cc3NC3=C2C(=O)CC(C)(C)C3)cc([N+](=O)[O-])c1O (centres undefined) | 117.5
CC1CCc2c(sc(NC(=O)c3ccccc3)c2C(N)=O)C1 (centres undefined) | -
CCOc1cc(/C=N/NC(=O)Cc2cccc3ccccc23)cc([N+](=O)[O-])c1O | -
